Screens from PubChem.
Mm-Cpn inhibitor: blocks the Methanococcus maripaludis chaperonin Mm-Cpn | purified Mm-Cpn ATPase, ADP Transcreener TR-FRET | Potency, µM (titrated, usually from 76.9 µM), without a hit: at the top dose activity, negative = inhibition, usual class: inhibitors | 330,000 tested, 0.031% active; note: potency is the fitted concentration of half-maximal effect; % is set by controls: 0 for no effect and ±100 for the full control effect; nearly all actives have a fitted effect of over 80% in size
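TR-FRET (320 nm excitation; 590 and 665 nm emission) reports ADP made from 10 uM ATP by 25 nM enzyme; compounds were preincubated 10 min, reaction run 30 min, both at 37°C.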
GLP-1R agonist: activates the human GLP-1 receptor. Potency, µM (highest dose often 45.6 µM), for the others: at the highest dose activation, actives largely listed as activators. P43220. HEK293 GLP-1R CRE-luciferase, luminescence, 4-6 h; cells express a hypersensitive GLP-1R form. AID 624172. 380,000 tested, 0.007% active; note: potency is the fitted concentration of half-maximal effect; % of control where 0% means no effect
Target sequence (P43220 whole entry, looked up): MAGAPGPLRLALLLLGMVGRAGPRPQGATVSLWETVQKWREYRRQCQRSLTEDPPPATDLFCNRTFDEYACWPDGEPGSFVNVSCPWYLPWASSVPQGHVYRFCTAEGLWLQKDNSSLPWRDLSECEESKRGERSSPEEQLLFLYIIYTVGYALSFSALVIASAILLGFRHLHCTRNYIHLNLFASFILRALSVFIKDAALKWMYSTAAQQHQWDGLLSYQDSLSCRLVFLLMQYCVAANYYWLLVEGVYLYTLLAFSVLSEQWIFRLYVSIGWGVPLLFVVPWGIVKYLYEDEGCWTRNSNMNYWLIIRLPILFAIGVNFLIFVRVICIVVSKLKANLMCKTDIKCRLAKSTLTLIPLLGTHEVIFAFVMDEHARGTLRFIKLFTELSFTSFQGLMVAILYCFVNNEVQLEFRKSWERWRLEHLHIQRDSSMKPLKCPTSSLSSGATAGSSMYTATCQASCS
HEK293 tox: cytotoxicity counter-screen for GLP-1 receptor inverse agonists. HEK293 cAMP-luciferase reporter cells, luminescence, 24 h. Potency, µM (top dose mostly 38.3 µM), for inactives: top-dose activity change, negative = inhibition, usual class: inhibitors. 410,000 tested, 0.13% active;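 note: loss of luciferase light is scored as toxicity; potency is the fitted concentration of half-maximal effect; % is set by controls: 0 for no effect and ±100 for the full control effect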
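To flag toxic compounds, the library was rerun on cells for 24 hr at 37 deg C and 5% CO2. Viability-linked luminescence was captured 12 min after adding luciferase detection reagent.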
CCT modulator: cytosolic chaperonin activity modulation; purified chaperonin ATPase assay, HTRF ADP detection, 30 min; activity change, % (test concentration not listed), hits read low; 360,000 tested, 0.3% active; AID 651819; in the data active = activity change below about -30%; note: % is set by controls: 0 for no effect and ±100 for the full control effect
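Enzyme 40 or 20 nM (batch-dependent) in Tris pH 7.4/KCl/MgCl2/DTT; cpd 76 uM single point; ATP 10 uM; 30 min 37 °C; Transcreener ADP HTRF detection, 30 min RT; ratio 665/615.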
uPA surface inh: blocks generation of uPA at the cell surface; Potency, µM (doses to about 38.3 µM), for the others: at the highest dose activity change, negative = inhibition, actives largely listed as inhibitors; 330,000 tested, 0.31% active; cell surface uPA generation assay, qHTS; AID 540303; active = well fitted inhibition curve with a large enough effect; inconclusive = small, poorly fitted or top-dose-only effect; inactive = no such curve, though single readings can be large or run the other way; tested in mouse RAW 264.7 cells; note: potency is the fitted concentration of half-maximal effect; % is set by controls: 0 for no effect and ±100 for the full control effect; nearly all actives have a fitted effect of over 55% in size
GLP1R inv ag: inverse agonists of human GLP-1 receptor | P43220 | Potency, µM (titrated, usually from 38.3 µM), inactives show at the highest dose activity change, negative = inhibition, hits mostly inhibitors | 410,000 tested, 1.6% active | AID 624417 | HEK293 GLP-1R CRE-luciferase, luminescence, 24 h; GLP-1R form is constitutively active; note: potency is the fitted concentration of half-maximal effect; % is set by controls: 0 for no effect and ±100 for the full control effect; nearly all actives have a fitted effect of over 55% in size
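Assay principle: reduced luminescence from a cAMP-responsive reporter in HEK293 cells co-expressing a constitutively active GLP-1R. Conditions: 24 hr compound incubation, 37 deg C, 5% CO2.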
* = called active by the depositor. Compounds with a hit are over-represented: about 2.2% of the library has one in this group of screens. Unless noted, calls come from the whole dose curve; as a rule, active = well fitted curve in the direction sought with a large enough effect; inconclusive = small, poorly fitted or top-dose-only effect, or another doubt; inactive = no such curve, though single readings can be large; an effect the other way counts as inactive or inconclusive.

COCCCN1C(=O)C(=O)/C(=C(/O)c2ccc(S(=O)(=O)N3CCCCC3)cc2)C1c1ccc(O)c(OC)c1 (stereo not drawn) was read as Mm-Cpn inhibitor -1%, GLP-1R agonist -5%, HEK293 tox 1%, CCT modulator -2, uPA surface inh 2% and GLP1R inv ag 0%.
Screening COc1ccccc1CN1CCC(CNS(=O)(=O)c2cc(-c3cc(C)no3)ccc2OC)CC1 returned Mm-Cpn inhibitor 4%, GLP-1R agonist 14%, HEK293 tox -16%, CCT modulator 0, uPA surface inh -25% and GLP1R inv ag 11µM*.
Cc1cccc(NC(=O)CSc2ncc(-c3ccc(Br)cc3)[nH]2)c1 was read as HEK293 tox -15% and GLP1R inv ag -24%.
Screening CCOC(=O)c1ccccc1NC(=O)N(Cc1ccco1)C1CCN(C(C)=O)CC1 returned HEK293 tox 1% and GLP1R inv ag 18%.
For Cc1ccc(C)c(Nc2ncnc(N)c2[N+](=O)[O-])c1 the results were Mm-Cpn inhibitor 1%, GLP-1R agonist 8%, HEK293 tox 66%, CCT modulator -41*, uPA surface inh 1% and GLP1R inv ag 29%.
`CC(=O)SCC(CC(=O)c1ccc(C)cc1)C(=O)O` (stereo not drawn) gave GLP-1R agonist -2%.
For CC(=O)c1cccc(NC(=O)c2c(-c3ccccc3)c(-c3ccccc3)nn(C)c2=O)c1 the results were HEK293 tox -14% and GLP1R inv ag -29%.
`CCc1ccc(CNC(=O)CCCN2C(=O)CCn3nc(-c4cccn4C)cc32)cc1` gave HEK293 tox -4% and GLP1R inv ag -15%.
Screening CC(C)(C)NCC(O)COc1c(F)cc(Br)cc1F (stereo not drawn) returned Mm-Cpn inhibitor 2%, GLP-1R agonist 7%, HEK293 tox -3%, CCT modulator 0 and GLP1R inv ag -1%.
Cc1ccccc1NC(=O)c1ccccc1NC(=O)c1cccs1 was read as Mm-Cpn inhibitor 1%, GLP-1R agonist 16%, HEK293 tox -4%, CCT modulator 0, uPA surface inh 12% and GLP1R inv ag -2%.
Cn1c(/C(C#N)=C/c2ccc(C(F)(F)F)cc2)nc2ccccc21 was read as HEK293 tox 8% and GLP1R inv ag -3%.
Cc1ccc(N2CCN(CC(O)COc3cccc4ccccc34)CC2)cc1 (stereo not drawn) was read as Mm-Cpn inhibitor -3%, GLP-1R agonist -6%, HEK293 tox inconclusive, CCT modulator 1, uPA surface inh -15% and GLP1R inv ag 11µM*.
COc1ccccc1N1CCN(C(=O)c2ccc(COc3cccc4c3OC(C)(C)C4)cc2)CC1 was read as Mm-Cpn inhibitor 0%, GLP-1R agonist -20%, HEK293 tox 10%, CCT modulator 3, uPA surface inh -11% and GLP1R inv ag 7.1µM*.
Screening CC(C)Oc1cc(F)ccc1-c1cc(C(=O)Nc2ccccc2)[nH]n1 returned GLP-1R agonist 28%, HEK293 tox -2%, CCT modulator 1 and GLP1R inv ag 11µM*.
Cc1ccc(S(=O)(=O)CC(=O)Nc2nc3c(C)cc(C)cc3s2)cc1 was read as HEK293 tox -6% and GLP1R inv ag 2%.
For Cc1ccc(S(=O)(=O)N(CC(=O)Nc2cccc([N+](=O)[O-])c2)C2CCCCC2)cc1 the results were Mm-Cpn inhibitor -1%, GLP-1R agonist 0%, HEK293 tox -8%, CCT modulator -3, uPA surface inh 0% and GLP1R inv ag 11µM*.
Screening COc1ccc(CN2COc3ccc4c(C)cc(=O)oc4c3C2)cc1 returned GLP-1R agonist 17%, HEK293 tox 141% and GLP1R inv ag 9%.
`COc1ccc(C(CNC(=O)c2ccc(S(=O)(=O)N(C)C)cc2)N(C)C)cc1` (stereo not drawn) gave Mm-Cpn inhibitor 1%, GLP-1R agonist 12%, HEK293 tox -1%, CCT modulator 2, uPA surface inh -1% and GLP1R inv ag 2%.
Cc1csc(NC(=S)NC(=O)c2ccccc2)n1 was read as Mm-Cpn inhibitor 2%, GLP-1R agonist 8%, HEK293 tox inconclusive, CCT modulator 0, uPA surface inh -8% and GLP1R inv ag 3.5µM*.
`CC(C)/C=N/Nc1nc(-c2ccc(Br)cc2)cs1` gave Mm-Cpn inhibitor 4%, GLP-1R agonist -5%, HEK293 tox -6%, CCT modulator 4, uPA surface inh 6% and GLP1R inv ag 5.6µM*.
`CN1CCN(c2ccc(NC(=O)CSc3nnnn3-c3ccccc3F)cc2)CC1` gave Mm-Cpn inhibitor 0%, GLP-1R agonist -1%, HEK293 tox -9%, CCT modulator -2, uPA surface inh -8% and GLP1R inv ag 2.8µM*.
For COc1ccccc1N1CCN(S(=O)(=O)c2cc(C)sc2C)CC1 the results were Mm-Cpn inhibitor 0%, GLP-1R agonist -5%, HEK293 tox 7%, CCT modulator 0, uPA surface inh -1% and GLP1R inv ag 10µM*.
`CC[n+]1c(/C=C/c2c[nH]c3ccccc23)ccc2cc(C)ccc21` gave Mm-Cpn inhibitor -27%, GLP-1R agonist -7%, HEK293 tox inconclusive, CCT modulator 3, uPA surface inh -17% and GLP1R inv ag 10µM*.
For C=C(C)COc1ccc(-c2ncnc(C(F)(F)F)c2-c2ccccc2)c(O)c1 the results were Mm-Cpn inhibitor 0%, GLP-1R agonist 13%, HEK293 tox 1%, CCT modulator 0, uPA surface inh 5% and GLP1R inv ag 2.8µM*.
`O=C(NCc1cccnc1)c1cc(-c2ccccc2)on1` gave Mm-Cpn inhibitor 2%, GLP-1R agonist -3%, HEK293 tox 7%, CCT modulator -2, uPA surface inh -21% and GLP1R inv ag 0%.
Cc1nnc(N2C(=O)c3cccc4c([N+](=O)[O-])ccc(c34)C2=O)s1 was read as Mm-Cpn inhibitor 1%, GLP-1R agonist -12%, HEK293 tox 26%, CCT modulator -2, uPA surface inh 10µM* and GLP1R inv ag 26%.
Screening Cc1ccc(NC(=O)c2c(NC(=O)C(F)(F)F)sc3c2CCCCC3)cc1 returned HEK293 tox -20% and GLP1R inv ag inconclusive.
